Measurements reported in PubChem BioAssay AID1159580 (chemical genetic matrix, 2015).
“And” between values parts separate entries of the source, which are not always exact repeats. Equal values may be shown once. About 2,000 (36%) of roughly 5,500 compounds were called active. About 18% were inconclusive and are not listed. Rule as the data show it: active = normalized growth mostly below about 0.91 (no sharp cut-off); inconclusive = no clear call, values can overlap the other calls; inactive = mostly above about 0.92. This is one part of the list.

Test: chemical genetic growth profiling, strain panel (AID 1159580);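 also: tested at 20 µM; growth read once vehicle control cultures reached saturation at 30 °C; 1 = growth at the plate median or of vehicle wells; lower values mean less growth of the strain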
Settings: S. cerevisiae deletion strains, growth OD

Measured: normalized growth

Cc1cc(=O)oc2cc(O)c(O)cc12
inactive: locus YAL021C, strain ccr4, stronger effect = lower value 1.01 | locus YAL026C, strain drs2, stronger effect = lower value 0.996 | locus YAL030W, strain snc1, stronger effect = lower value 1 | locus YBL061C, strain skt5, stronger effect = lower value 0.999 | locus YBR009C, strain hhf1, stronger effect = lower value 0.963 | locus YBR021W, strain FUR4, stronger effect = lower value 1.02 | locus YBR023C, strain chs3, stronger effect = lower value 0.998 | locus YBR171W, strain sec66, stronger effect = lower value 0.987 | locus YBR229C, strain ROT2, stronger effect = lower value 1 | locus YBR231C, strain swc5, stronger effect = lower value 0.995 | locus YBR279W, strain paf1, stronger effect = lower value 0.987 | locus YCL011C, strain gbp2, stronger effect = lower value 0.994 | locus YCL016C, strain dcc1, stronger effect = lower value 1 | locus YCL029C, strain bik1, stronger effect = lower value 0.974 | locus YCL061C, strain MRC1, stronger effect = lower value 0.989 | locus YCL069W, strain vba3, stronger effect = lower value 0.99 | locus YCR088W, strain abp1, stronger effect = lower value 1 | locus YDL005C, strain med2, stronger effect = lower value 0.98 | locus YDL035C, strain GPR1, stronger effect = lower value 0.973 | locus YDL040C, strain nat1, stronger effect = lower value 0.983 | locus YDL074C, strain BRE1, stronger effect = lower value 0.976 | locus YDL101C, strain DUN1, stronger effect = lower value 0.958 | locus YDL134C, strain PPH21, stronger effect = lower value 0.955 | locus YDL185W, strain tfp1, stronger effect = lower value 0.979 | locus YDL192W, strain arf1, stronger effect = lower value 0.961 | locus YDR001C, strain nth1, stronger effect = lower value 0.998 | locus YDR069C, strain doa4, stronger effect = lower value 0.994 | locus YDR101C, strain arx1, stronger effect = lower value 0.973 | locus YDR137W, strain rgp1, stronger effect = lower value 0.964 | locus YDR159W, strain sac3, stronger effect = lower value 0.997 | locus YDR162C, strain NBP2, stronger effect = lower value 0.985 | locus YDR195W, strain ref2 1.05 | locus YDR297W, strain sur2, stronger effect = lower value 0.995 | locus YDR318W, strain mcm21, stronger effect = lower value 0.966 | locus YDR334W, strain swr1, stronger effect = lower value 0.99 | locus YDR335W, strain msn5, stronger effect = lower value 0.994 | locus YDR388W, stronger effect = lower value 0.99 | locus YDR392W, strain spt3, stronger effect = lower value 0.91 | locus YDR502C, strain sam2, stronger effect = lower value 0.974 | locus YEL003W, strain gim4, stronger effect = lower value 0.981 | locus YEL037C, strain rad23, stronger effect = lower value 0.991 | locus YEL061C, strain CIN8 (second series), stronger effect = lower value 0.988 | locus YEL061C, strain CIN8, stronger effect = lower value 0.999 | locus YER015W, strain faa2, stronger effect = lower value 0.998 | locus YER016W, strain bim1, stronger effect = lower value 0.995 | locus YER110C, stronger effect = lower value 0.973 | locus YER111C, strain swi4, stronger effect = lower value 1.01 | locus YER155C, strain BEM2, stronger effect = lower value 1.01 | locus YER167W, strain BCK2, stronger effect = lower value 1.02 | locus YFR010W, strain ubp6, stronger effect = lower value 0.997 | locus YGL078C, strain dbp3, stronger effect = lower value 0.959 | locus YGL086W, strain mad1, stronger effect = lower value 0.993 | locus YGL167C, strain pmr1, stronger effect = lower value 0.99 | locus YGL173C, strain kem1, stronger effect = lower value 0.978 | locus YGL227W, strain vid30, stronger effect = lower value 1 | locus YGL240W, strain doc1, stronger effect = lower value 0.952 | locus YGL248W, strain PDE1, stronger effect = lower value 0.98 | locus YGL253W, strain hxk2, stronger effect = lower value 1 | locus YGR078C, strain PAC10, stronger effect = lower value 0.983 | locus YGR135W, strain pre9, stronger effect = lower value 0.957 | locus YGR229C, strain SMI1, stronger effect = lower value 0.974 | locus YGR252W, strain gcn5, stronger effect = lower value 0.79 | locus YHR013C, strain ard1, stronger effect = lower value 0.985 | locus YHR027C, strain rpn1, stronger effect = lower value 1 | locus YHR030C, strain SLT2, stronger effect = lower value 1.01 and 0.905 | locus YHR079C, strain IRE1 (second series), stronger effect = lower value 1.01 | locus YHR079C, strain IRE1, stronger effect = lower value 0.901 | locus YHR094C, strain hxt1, stronger effect = lower value 1.02 | locus YHR129C, strain ARP1, stronger effect = lower value 0.999 | locus YHR142W, strain chs7, stronger effect = lower value 0.958 | locus YHR200W, strain rpn10, stronger effect = lower value 0.972 | locus YIL066C, strain RNR3, stronger effect = lower value 1 | locus YIL073C, strain SPO22, stronger effect = lower value 1 | locus YIL125W, strain kgd1, stronger effect = lower value 1.01 | locus YIR030C, strain dcg1, stronger effect = lower value 0.99 | locus YJL092W, strain hpr5, stronger effect = lower value 0.993 | locus YJL095W, strain BCK1 (second series), stronger effect = lower value 0.998 | locus YJL095W, strain BCK1, stronger effect = lower value 0.932 and 0.924 | locus YJL115W, strain asf1, stronger effect = lower value 0.994 | locus YJL129C, strain trk1, stronger effect = lower value 1.05 | locus YJL134W, strain LCB3, stronger effect = lower value 1.01 | locus YJL154C, strain vps35, stronger effect = lower value 1.01 | locus YJL164C, strain tpk1, stronger effect = lower value 0.973 | locus YJL166W, strain qcr8, stronger effect = lower value 0.995 | locus YJL168C, strain set2, stronger effect = lower value 1 | locus YJL187C, strain SWE1 (second series), stronger effect = lower value 0.991 | locus YJL187C, strain SWE1, stronger effect = lower value 0.999
active: locus YER155C, strain BEM2 (second series), stronger effect = lower value 0.787
